Laboratory results as given in PubChem BioAssay.
Active and inactive are the calls of the source.

What was measured:
Albumin (Bos taurus) = Albumin (Bos taurus) (UniProt P02769); test: bovine serum albumin binders on microarray, profiling panel, artefact control for SMM control protein annotation, biochemical, small-molecule microarray, Alexa647 label, 635/667 nm fluorescence (AID 1118); conditions: BSA-A647 binding, fluorescence 635 nm, higher = more signal;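 further: score merges 667 nm emission intensity and signal-to-noise per printed compound spot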
[1] = small-molecule microarray binders of probe aXIP, primary screen, biochemical, NeuroSMM set, 635/667 nm fluorescence (AID 1119); conditions: higher = more signal, called active from +8 up or from −8 down;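 further: probe is the protein aXip251-270 applied at 1 µg/mL to compound-printed slides; binding of probe to printed compounds measured as 667 nm fluorescence plus signal to noise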
[2] = small-molecule binders of probe aNOTCH3, primary screen, biochemical, small-molecule microarray, 635/667 nm fluorescence (AID 1120); conditions: higher = more signal;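 further: probe is a biotin-tagged antibody raised against NOTCH3 rather than NOTCH3 protein; score merges spot fluorescence near 667 nm with spot signal to noise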
[3] = small-molecule binders of probe aNOTCH2, primary screen, biochemical, small-molecule microarray, 635/667 nm fluorescence (AID 1121); conditions: higher = more signal;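 further: score merges feature fluorescence read at 667 nm with its signal to noise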
[4] = molecular target: Carbonic anhydrase 2 (Homo sapiens) (UniProt P00918); test: CAII small-molecule binders, profiling panel, biochemical, small-molecule microarray, Alexa647-labelled CAII (AID 1122); conditions: CAII-A647 binding fluorescence, higher = more signal
[5] = COS7 lysate on small-molecule microarray, probe aHis, 635 nm (AID 1123); conditions: COS7 cell lysate, fluorescence, higher = more signal;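 further: z-score combines 667nm fluorescence intensity with signal-to-noise per printed compound spot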
[6] = compound binding in COS7 lysate, probe aLAP1, primary screen, cell lysate, small-molecule microarray (AID 1124); conditions: probe aLAP1, fluorescence, higher = more signal;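 further: lysate comes from COS7 cells expressing LAP1 and is applied at 0.3 µg/mL; score merges spot fluorescence near 667 nm with signal-to-noise over triplicate slides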
Sam68 (KHDRBS1) = test: Sam68 small-molecule binders, primary screen, biochemical, small-molecule microarray, 635 nm fluorescence (AID 1125); conditions: small-molecule microarray binding, higher = more signal;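 further: score merges 667 nm channel intensity with signal to noise over triplicate slides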
[7] = test system: Chordin-like protein 2 (CHRDL2); test: CHRDL2 small-molecule binders, primary screen, biochemical, small-molecule microarray, 635 nm fluorescence (AID 1126); conditions: small-molecule microarray binding, fluorescence 635 nm; higher = more signal;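 further: printed compound slides probed with Chrdl2 protein at 4 µg/mL for 1 h at 4 C; score merges 667 nm emission intensity with signal to noise over three replicate slides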
[8] = molecular target: Concanavalin-A (Canavalia ensiformis) (UniProt P02866); test: ConA small-molecule binders, primary screen, artefact control for SMM control protein annotation, biochemical, small-molecule microarray, Alexa647 label, 635 nm (AID 1127); conditions: ConA-A647 binding fluorescence, higher = more signal;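 further: z combines 667 nm emission intensity with signal-to-noise across three replicate slides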
Chain of Concanavalin-A (Canavalia ensiformis) (P02866 whole entry, looked up): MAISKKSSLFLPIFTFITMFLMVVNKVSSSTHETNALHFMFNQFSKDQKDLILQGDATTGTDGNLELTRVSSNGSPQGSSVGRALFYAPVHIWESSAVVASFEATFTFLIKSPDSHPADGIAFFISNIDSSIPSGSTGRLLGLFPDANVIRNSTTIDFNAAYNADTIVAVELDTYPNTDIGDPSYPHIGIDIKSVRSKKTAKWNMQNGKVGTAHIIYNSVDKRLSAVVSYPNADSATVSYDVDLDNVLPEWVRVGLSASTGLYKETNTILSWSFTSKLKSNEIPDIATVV

Chain of Albumin (Bos taurus) (P02769 whole entry, looked up): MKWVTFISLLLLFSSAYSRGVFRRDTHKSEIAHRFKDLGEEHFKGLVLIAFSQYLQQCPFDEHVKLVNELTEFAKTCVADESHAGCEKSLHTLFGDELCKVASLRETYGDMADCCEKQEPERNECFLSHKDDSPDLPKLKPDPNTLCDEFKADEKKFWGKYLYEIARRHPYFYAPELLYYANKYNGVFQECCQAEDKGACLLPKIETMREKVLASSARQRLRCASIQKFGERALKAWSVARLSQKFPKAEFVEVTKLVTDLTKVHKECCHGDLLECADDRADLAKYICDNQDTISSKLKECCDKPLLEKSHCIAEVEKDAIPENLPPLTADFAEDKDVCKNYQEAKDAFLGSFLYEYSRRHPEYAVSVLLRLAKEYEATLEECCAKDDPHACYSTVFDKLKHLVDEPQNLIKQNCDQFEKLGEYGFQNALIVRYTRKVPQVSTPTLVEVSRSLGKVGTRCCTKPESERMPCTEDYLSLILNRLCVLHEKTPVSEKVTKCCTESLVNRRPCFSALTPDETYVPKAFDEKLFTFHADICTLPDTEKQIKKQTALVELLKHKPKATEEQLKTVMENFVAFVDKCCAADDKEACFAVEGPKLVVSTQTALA

Compound	composite z-score (Albumin (Bos taurus))	composite Z-score [1]	composite z-score [2]	composite z-score [3]	composite z-score [4]	composite z-score [5]	composite z-score [6]	composite z-score (Sam68 (KHDRBS1))	composite z-score [7]	composite z-score [8]
CO[C@H]1O[C@H](CO)[C@@H](OC(=O)Nc2ccc(C#N)cc2)[C@@H]2OC(=O)[C@H](Cc3cccc(Br)c3)C/C=C/C[C@@H](Cc3cccc(Br)c3)C(=O)O[C@@H]12	0.348	0.656 (inactive)	0.0935	-0.0711	0.26	0.913	0.23	0.697	0.116	0.384
CCCNC(=O)[C@@]1(Sc2ccc(C)cc2)CC(=O)N(C2CCCCC2)[C@@H]1c1ccc(CO)cc1I	0.207	0.73 (inactive)	-0.147	-0.132	0.439	1.47	0.207	0.65	-0.501	0.298
C=C(COC)C(=O)CC[C@H](OC(=O)c1cccnc1)c1ccc(CO)o1	0.0617	-0.496 (inactive)	0.0225	-0.0569	0.317	-0.22	-0.237	0.558	0.686	0.695
COC(=O)C(CC#Cc1ccc2c(c1)[C@]1(C(=O)N2)[C@H](C(=O)Nc2nc3ccccc3s2)[C@H]2C(=O)O[C@H](c3ccccc3)[C@H](c3ccccc3)N2[C@@H]1c1ccc(OCCO)cc1)C(=O)OC	0.942	0.0898 (inactive)	0.178	-0.0209	0.553	2.29	1.04	1.3	0.517	1.12
C=C(COC)/C(=C/C[C@@H](OC(C)=O)c1ccc(CO)o1)c1cc(C(=O)OC)ccc1OC	-0.418	0.615 (inactive)	-0.0647	-0.133	0.579	0.694	0.662	0.246	-0.228	0.581
CN(C)C(=O)[C@@]1(CCC(=O)OC(C)(C)C)N=C(c2ccc(OCCCO)cc2)O[C@H]1c1ccccc1CN=[N+]=[N-]	1	-0.181 (inactive)	-0.0111	-0.0206	0.825	3.22	0.626	1.29	-0.409	0.613
CCOC(=O)C[C@H]1[C@H](OC(=O)c2cc3ccccc3oc2=O)[C@@H](NC(=O)c2ccc3ccccc3c2)c2cc(OCCCO)ccc2N1C(=O)Cc1ccc(OC)cc1	0.684	-0.0384 (inactive)	-0.0377	-0.0131	0.265	1.69	0.241	0.692	0.453	0.69
CCCCCN1CC=CC23O[C@@H]4C=CCOC(=O)[C@@H]4[C@H]2C(=O)N(CCO)[C@@H]3C1=O (stereo not given in full)	-0.141	0.403 (inactive)	-0.221	-0.14	0.907	1.28	-0.0117	-0.263	-1.33	-0.502
CCOC(=O)C1=C[C@@H](C(C)(C)C)N(S(=O)(=O)c2ccc(C)cc2)[C@H]1c1ccccc1	0.907	0.265 (inactive)	0.176	-0.0836	0.343	0.29	0.931	1.31	-0.196	0.94
C=CCOC(=O)[C@H]1[C@@H]2C(=O)O[C@@H](c3ccccc3)[C@@H](c3ccccc3)N2[C@@H](c2ccc(OCCOC(=O)[C@H]3C[C@H]4C(=O)N[C@@H](CCCCNC(C)=O)C(=O)N4[C@H]3c3cccc(OCCO)c3)cc2)[C@]12C(=O)Nc1ccc(I)cc12	-0.371	1.97 (inactive)	-0.366	-0.354	0.605	1.47	0.353	1.25	0.736	1.12
COC(=O)C1=CC(CCCO)=CC(C)N(Cc2cccc(OC(F)(F)F)c2)C=C1C(=O)OC (stereo not given)	1.03	-0.288 (inactive)	0.147	-0.0743	0.8	2.63	0.348	1.27	-0.595	0.355
C=C(CCCC)C(=O)CC[C@H](OC(C)=O)c1ccc(OCCO)cc1	0.551	0.517 (inactive)	-0.292	-0.181	-0.43	-0.543	-0.52	-0.578	-0.858	0.924
O=C(NCCN1CCOCC1)[C@@H]1c2ccccc2C(=O)N(Cc2ccccc2)[C@H]1c1ccc(CO)cc1	0.16	0.283 (inactive)	-0.272	-0.116	0.688	0.392	-0.274	-0.673	-1.38	0.581
O=C1[C@@H]2[C@@H](CC(COc3ccccc3)=C3[C@@H](CCc4ccccc4)OB(O)C[C@@H]32)C(=O)N1Cc1ccccc1	-0.0421	0.196 (inactive)	0.0242	-0.13	0.413	0.782	0.111	-0.258	0.139	0.0019
CS(=O)(=O)CCOC(=O)C1=CC(CCCO)=CC(C2CC2)N(Cc2cccc(OC(F)(F)F)c2)C=C1C(=O)OCCS(C)(=O)=O (stereo not given)	0.42	3.23 (inactive)	0.0311	-0.133	0.751	1.16	-0.0318	1.33	-0.316	0.244
CC(C)CCC[C@@H](C)[C@H]1CC[C@@]2(C)C3=C(CC[C@]12C)[C@@]1(C)CC[C@H](OC(=O)c2ccccc2)C(C)(C)C1CC3 (stereo not given in full)	0.181	0.115 (inactive)	-0.0074	-0.181	-0.103	0.275	-0.0606	0.248	0.418	0.115
COCCOC(=O)N1C(=O)[C@@]2(c3cc(C#CCC(C(=O)OC)C(=O)OC)ccc31)[C@H](C(=O)NC[C@H](O)c1ccccc1)[C@H]1C(=O)O[C@H](c3ccccc3)[C@H](c3ccccc3)N1[C@@H]2c1ccc(O)cc1	0.661	-0.0756 (inactive)	-0.0014	-0.0974	0.614	1.67	0.243	0.378	-0.769	0.708
C=CCN1C(=O)[C@@]2(O[C@@H](CCO)[C@H]([Si](C)(C)c3ccc(OC)cc3)[C@H]2C)c2cc(N3CCOC3=O)ccc21	0.729	0.0117 (inactive)	-0.0647	-0.127	0.483	-0.617	0.155	0.329	-0.403	0.993
NC(=O)[C@@H]1[C@H]2C(=O)O[C@H](c3ccccc3)[C@H](c3ccccc3)N2[C@H](c2ccc(OCCO)cc2)[C@@]12C(=O)Nc1ccc(C#CCCO)cc12	0.629	0.238 (inactive)	-0.12	-0.0681	0.407	0.661	0.959	0.837	-0.178	0.557
Cc1ccc(F)cc1S(=O)(=O)N[C@@H]1CCN(Cc2cccc3[nH]ccc23)C1	-0.864	-1.15 (inactive)	0.0749	-0.154	0.708	-0.339	0.136	0.289	1.23	0.249
CCCCC(=C=CC[C@H](O)c1ccc(OCCO)cc1)C[C@H](O)COCc1ccccc1	-0.276	0.154 (inactive)	-0.163	-0.164	0.7	1.19	0.271	0.549	-0.371	-0.434
CN(C)CCCC[C@@H]1NC(=O)[C@@H]2C[C@H](C(=O)O)[C@H](c3cccc(OCCO)c3)N2C1=O	0.0812	0.627 (inactive)	-0.0914	-0.116	0.198	0.491	-0.0644	-0.936	0.217	0.567
COc1ccc(C#Cc2ccc3c(c2)[C@]2(C(=O)N3)[C@H](c3ccc(OCCO)cc3)N3[C@H](c4ccccc4)[C@H](c4ccccc4)OC(=O)[C@H]3[C@@H]2C(=O)N2CCc3cc(OC)c(OC)cc3C2)cc1	0.0867	-0.487 (inactive)	0.233	-0.23	0.438	2.04	0.216	1.12	0.704	1.09
C=CCC(OC(C)=O)[C@@H]1[C@@H](N(Cc2ccc(-c3cccc(C(F)(F)F)c3)o2)C(=O)Cc2ccc(OC)cc2)c2cc(OCCCO)ccc2N1C(=O)Cc1ccc2ccccc2c1 (stereo not given in full)	0.315	-0.0998 (inactive)	-0.158	-0.14	-0.121	0.631	-0.31	-0.0204	-0.0929	-0.0477
O=C1C2C=CC(C(O)c3cccc(O)c3)N(Nc3ccccc3)C2C(=O)N1c1ccccc1 (stereo not given)	0.818	0.365 (inactive)	0.185	-0.155	0.792	0.653	0.069	0.16	-0.201	0.338
COC(=O)C(CC#Cc1ccc2c(c1)[C@]1(C(=O)N2)[C@H](c2ccc(OCCO)cc2)N2[C@H](c3ccccc3)[C@H](c3ccccc3)OC(=O)[C@H]2[C@@H]1C(=O)N1CCN(c2ncccn2)CC1)C(=O)OC	0.621	0.434 (inactive)	0.176	0.0296	0.62	1.71	0.832	1.3	0.441	1.16
COC(=O)[C@@]1(Cc2ccc(OC)cc2)[C@H]2c3cc(C(=O)N4CCCC4)n(Cc4ccc(S(C)(=O)=O)cc4)c3C[C@H]2CN1C(=O)c1ccccc1	1.03	0.602 (inactive)	0.264	0.36	0.583	2.22	-0.272	0.838	-0.737	0.417
